Measurements taken from PubChem BioAssay AID463212 (Sanford-Burnham Center for Chemical Genomics, 2010).
Among all 330,000 compounds or so, about 4,400 (1.3%) were called active. This is one part of a sample in which actives are shown more often than they occur.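 How the source made its calls: active means growth inhibition of the mutant yeast at or above 50%; inactive means the rest.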

Assay: growth inhibition of tim23-1 ts yeast – luminescence, uHTS, primary screen (AID 463212);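 further: temperature-sensitive mutant grown at 25 °C; plate controls were DMSO-treated mutant yeast for no effect and medium wells lacking yeast for full effect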
Details: S. cerevisiae tim23-1 growth, BacTiter-Glo luminescence, 24 h; at 20 µM; active compounds read high

inhibition, active:
Cn1nc(C(F)(F)F)c2cc(NC(=O)OCC(C)(C)C)sc21 50.2%
Cc1ccc(N=Cc2c(O)cc(C)oc2=O)c(C)c1 96.2%
CC1CC2=C(CC1/C=N/NC(N)=S)C(C)(C)CCC2 (stereo unspecified) 50.5%
COC(C/C=C/C(=O)[C@@H](C)OCc1ccccc1)OC 56.2%
Clc1ccc(Nc2nc(-c3cccs3)cs2)nc1 70.7%
CCCc1nc2c(c(=O)c3ccccc3n2C)c(=O)n1C1CCCCCC1 59.8%
CC[C@]1(C(=O)OC)[C@H]2C(=O)N(Cc3ccccc3)C(=O)[C@H]2[C@H]2CN=C(SCc3ccc(Cl)cc3)N21 53.5%
N/C(Cc1ccc([N+](=O)[O-])cc1)=N\OC(=O)COc1ccc2ccccc2c1 60.5%
O=c1c2cc(Br)ccc2nc(-c2cccc(Cl)c2)n1O 65.8%
CC(=O)Oc1ccc2c(c1)C(=O)c1ccccc1C2=O 50.2%
CC(C)c1ccc(NC(=S)NC2CC3C=CC2C3)cc1 (stereo unspecified) 50.9%
Oc1ccccc1-c1cc(-c2ccc(Cl)cc2)n[nH]1 56.4%
O=C(CSc1cccc2cccnc12)N/N=C/c1cccnc1 52.9%
O=C(NCCc1ccc(F)cc1)c1ccc(S(=O)(=O)N2CCCCC2)cc1 53.6%

inhibition, inactive:
Oc1ccccc1CNc1ncc(Br)cc1Br 45.5%
Cc1cccc(OP(=O)(Nc2c(C)n(C)n(-c3ccccc3)c2=O)Oc2cccc(C)c2)c1 20.4%
Cc1cccc(-c2nc3ccc(C(=O)NCCN4CCN(C)CC4)cc3nc2-c2cccc(C)c2)c1 25.1%
Cc1ccccc1N1C(=O)C(Oc2ccc(Cl)cc2)C1CNCC1CCCO1 (stereo unspecified) 32.6%
CCOC(=O)N/N=C/c1cccnc1 4.17%
CCOC(=O)N1CCN(C(=O)c2cn(C)c3ccc(S(=O)(=O)N(CC)CC)cc3c2=O)CC1 2.29%
CSc1ccc(S(=O)(=O)N2CCC(C(=O)NCc3ccncc3)CC2)cc1 0.185%
O=S(=O)(c1cccc2nonc12)N1CCN(c2cccc(Cl)c2)CC1 22.8%
COc1ccc(-c2nn(-c3ccccc3)cc2/C=N/Nc2ccccn2)cc1OC 45.7%
Nc1cc(OC(=O)c2ccccc2Br)nn1S(=O)(=O)c1ccccc1 37.3%
Cc1ccc(NC(=O)c2cc(-c3ccccc3O)n[nH]2)cc1C -2.65%
Cn1nc(C(F)(F)F)cc1C(=O)O -3.37%
Cc1cc(C(=O)CCl)c(C)n1CC1COc2ccccc2O1 (stereo unspecified) 34.4%
O=C(Nc1ccc(N2CCN(C(=O)c3cccs3)CC2)cc1)c1cccnc1Cl 12.9%
Cc1cc(C)cc(NC(=O)C2CCCN2S(=O)(=O)c2cccc3cccnc23)c1 (stereo unspecified) 47.9%
CC(=O)n1cc([C@@H]2C=C(C(=O)N3CCN(Cc4ccc5c(c4)OCO5)CC3)O[C@H](OCc3ccc(CO)cc3)C2)c2ccccc21 5.34%
CCc1nc2sc(C(=O)O)c(N)c2c2c1CCCC2 -17.3%
Cc1ccc(NS(=O)(=O)c2cn(C)c(=O)n(C)c2=O)c(C)c1 11%
O=c1oc2ccccc2c(NC2CCCCC2)c1NS(=O)(=O)c1ccc(Cl)cc1 25.2%
CCOC(=O)c1c(NC(=O)CCl)sc(C(=O)N(CC)CC)c1C 5.96%
CC(=O)c1ccc(NC(=O)c2ccc(-n3cncn3)c([N+](=O)[O-])c2)cc1 -6.94%
O=C(COC(=O)CNC(=O)C1CCCCC1)Nc1cccc(F)c1 17.5%
C/C(N)=C(/C#N)C(=O)COC(=O)c1cc(-c2ccc(C)cc2)nc2ccccc12 3.42%
COC(=O)c1ccccc1NC(=O)CSc1nc2c(c(=O)[nH]1)CCC2 16%
CCCSC(=S)NC1CCS(=O)(=O)C1 (stereo unspecified) 8.59%
O=C(CNC(=O)c1ccc(Cl)cc1Cl)NCC(=O)Nc1ccccc1N1CCOCC1 3.5%
O=C(NCC(O)c1ccc([N+](=O)[O-])cc1)C1CCCCC1 (stereo unspecified) -0.943%
Cc1c(Cl)cccc1NC(=O)CSc1ccc(-c2cccnc2)nn1 2.22%
CCCc1c(C(=O)O)cnn1-c1ccc(Cl)cc1 13.8%
Oc1cccc(/C=N/Nc2ccc(Cl)nn2)c1O 24.4%
CC(C)c1ccc(S(=O)(=O)NC2CCCC2)cc1 23.4%
Cc1c(C(=O)N2CCCc3ccccc32)oc2ccccc12 23.8%
Clc1ncn(CCOc2ccccc2)c1Cl -4.79%
O=C(c1ccccc1)c1cccn1CC(=O)N1CCN(c2ccc(F)cc2)CC1 17.4%
CCCCC1(C(=O)OCC)NC(c2ccc(O)cc2)C2C(=O)N(c3ccccc3)C(=O)C21 (stereo unspecified) 1.2%
Cc1[nH]c2ccccc2c1-c1ccc(Cl)nn1 5.43%
CCN(C(=O)COC(=O)C1CCN(S(=O)(=O)c2ccc(C)c(C)c2)CC1)C1CCS(=O)(=O)C1 (stereo unspecified) 0.758%
Cc1ccc(S(=O)(=O)NCC(C)NS(C)(=O)=O)cc1 (stereo unspecified) -7.63%
COc1cccc(Oc2ccc(N)cc2)c1 8.39%
Cc1ccc(N2C(=O)CC(Sc3ncn[nH]3)C2=O)cc1 (stereo unspecified) -0.146%
CCOC(=O)c1c(NC(C)=O)sc2c(O)c(Br)ccc12 20.3%
CCOC(=O)N1CCN(C(=O)c2ccc3nc4cc(Cl)ccc4c(=O)n3c2)CC1 10.4%
COc1ccc(/C(N)=N/OC(=O)Cc2ccccc2)cc1 21.8%
COC(=O)c1c(NC(=O)CCN2CCOCC2)sc2c1CCCC2 26%
CC(=O)c1c(C)[nH]c(C(=O)CN2C(=O)NC(C)(C)C2=O)c1C -12.9%
CC(=O)C[C@@H](O)CC(=O)[C@H]1OC(=O)CCCCCCc2ccccc21 12.8%
COc1cccc(NC(=O)COC(=O)CCOc2ccccc2OC)c1 8.9%
